This passage reports outcome, Potency and max response results from PubChem BioAssay (NCATS).

Values without a mark were called inactive. Inconclusive results are not listed. Active and inactive are the calls of the source. The call rests on the fitted dose curve; in most records, active means well fitted curve in the direction sought with a large enough effect; inconclusive means small, poorly fitted or top-dose-only effect, or another doubt; inactive means no such curve, though single readings can be large; an effect the other way counts as inactive or inconclusive.

Experiment [1] in a line: qHTS for Activators of Parkin Expression: LOPAC Validation Assay (FLuc Reporter) (AID 720573;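 further: 0% = DMSO and 100% = positive control compounds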). The procedure, abridged: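 Readout is FLuc luminescence from neuronal reporter cells (Parkin promoter, FLuc plus NLuc) after 24 h compound exposure in dose response. Values normalized to neutral DMSO and positive-control compounds.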
On the technique in general: Quantitative high-throughput screening tests each substance at several concentrations.

The target in experiment [2] is T1, Hexokinase-4 (Homo sapiens) + Glucokinase regulatory protein (Homo sapiens) (UniProt P35557+Q14397). Nature of the experiment: qHTS assay for inhibitors of recombinant human GCK-GKRP interaction: Diaphorase-coupled assay (AID 743205). The procedure, abridged:
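Signal derives from resorufin generated by diaphorase, linked to GCK turnover of glucose (5 mM) and ATP (0.4 mM). Enzyme complex was added after a 20-minute compound preincubation and monitored for 30 minutes.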

Experiment [3] addresses T1, Hexokinase-4 (Homo sapiens) + Glucokinase regulatory protein (Homo sapiens). Description: qHTS assay for inhibitors of recombinant human GCK-GKRP interaction: ADP-Glo assay (AID 743206).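 Further: plate controls were DMSO plus enzyme for no effect and no enzyme for full effect.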 The procedure, abridged: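 Pin-transferred compounds meet a 15 nM GST-GCK/15 nM FLAG-GKRP/2 uM S6P mix (dispense concentrations). ATP is then added to 0.4 mM final with 5 mM glucose, and the reaction runs 60 min at room temperature. ADP is quantified luminescently.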

Experiment [4] shares this target. Description: qHTS assay for inhibitors of recombinant human GCK-GKRP interaction: HTRF assay (AID 743207).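 Further: 0% = DMSO with GCK present and -100% = DMSO wells lacking GCK.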 The procedure, abridged:
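Titration screening format: recombinant GST-GCK and FLAG-GKRP at 5 nM, S6P at 2 uM, labelled anti-tag antibodies, 60 min at RT, dual-wavelength HTRF readout.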

Experiment [5] can be described thus: qHTS Assay for Identifying Gametocytocidal Compounds (AID 743244). Further: potency means the concentration at half of the fitted maximal effect.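 On max response: on the % scale 0 is the no-effect control and ±100 the full control effect; actives lower the fluorescent signal which means gametocytes are killed.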 Conditions: P. falciparum 3D7 stage III-V gametocytes, alamarBlue, 72 h; max response: active compounds read low. The procedure, abridged:
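Viability read-out was resazurin reduction (alamarBlue, 24 h) measured at Ex 525/Em 598 nm. Beforehand, late-stage (III-V) 3D7 P. falciparum gametocytes at 20,000 cells/well were incubated with compound 72 h at 37C under 5% CO2.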

T1 sequence (P35557 whole entry, looked up): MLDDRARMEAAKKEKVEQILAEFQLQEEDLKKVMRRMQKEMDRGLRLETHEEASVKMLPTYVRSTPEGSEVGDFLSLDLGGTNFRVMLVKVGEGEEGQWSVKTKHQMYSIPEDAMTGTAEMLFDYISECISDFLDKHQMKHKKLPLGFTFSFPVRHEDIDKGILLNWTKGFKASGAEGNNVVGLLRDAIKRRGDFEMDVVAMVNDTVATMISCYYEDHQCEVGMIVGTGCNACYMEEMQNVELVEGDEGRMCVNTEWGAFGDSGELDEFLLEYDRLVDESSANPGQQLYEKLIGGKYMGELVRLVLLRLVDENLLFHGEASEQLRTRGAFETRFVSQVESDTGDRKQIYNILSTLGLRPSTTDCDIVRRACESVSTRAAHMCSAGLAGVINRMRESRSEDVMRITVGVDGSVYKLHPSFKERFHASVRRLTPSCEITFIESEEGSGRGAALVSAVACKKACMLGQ
T1 sequence (Q14397 whole entry, looked up): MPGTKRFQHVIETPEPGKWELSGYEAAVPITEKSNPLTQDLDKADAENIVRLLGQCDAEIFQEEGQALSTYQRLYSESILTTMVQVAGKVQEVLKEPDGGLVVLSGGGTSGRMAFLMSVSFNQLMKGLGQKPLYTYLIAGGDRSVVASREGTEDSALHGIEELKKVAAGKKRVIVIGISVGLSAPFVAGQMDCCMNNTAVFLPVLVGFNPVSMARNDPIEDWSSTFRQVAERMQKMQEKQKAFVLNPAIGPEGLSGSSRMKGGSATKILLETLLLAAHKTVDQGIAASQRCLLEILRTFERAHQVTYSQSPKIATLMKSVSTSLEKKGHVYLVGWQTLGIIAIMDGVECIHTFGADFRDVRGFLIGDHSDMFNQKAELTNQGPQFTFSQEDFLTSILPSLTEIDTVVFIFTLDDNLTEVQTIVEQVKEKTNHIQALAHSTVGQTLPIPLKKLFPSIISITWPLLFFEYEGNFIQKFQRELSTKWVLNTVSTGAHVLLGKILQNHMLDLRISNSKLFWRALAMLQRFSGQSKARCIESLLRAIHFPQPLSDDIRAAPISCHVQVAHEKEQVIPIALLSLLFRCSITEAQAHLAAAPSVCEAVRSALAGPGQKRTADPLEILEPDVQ

On to `OC1CCCCC1N1CCC(c2ccccc2)CC1` (configuration not stated), for which the outcome in experiment [1], in experiment [3] and in experiment [4] was inactive. In addition, in experiment [2], the Potency result was “inactive”. For the same compound, in experiment [5], the max response is 6.56%.

`NC(=O)CI`: the compound was classed as inactive in experiment [1], in experiment [3] and in experiment [4]. For the same compound, the Potency result in experiment [2] is “inactive”. Further, the max response in experiment [5] is 8.04%.

On to `CC(C)[C@@]1(NC(=O)[C@@H]2C[C@@H]3c4cccc5[nH]cc(c45)C[C@H]3N(C)C2)O[C@@]2(O)[C@@H]3CCCN3C(=O)[C@H](Cc3ccccc3)N2C1=O`, for which the compound was classed as inactive in experiment [1], in experiment [3] and in experiment [4]. Further, in experiment [2], the Potency result was “inactive”. In addition, the Potency in experiment [5] is 5.01 µM (active).

On to `c1ccc2cc(CC3=NCCN3)ccc2c1`, for which the call in experiment [1], in experiment [3] and in experiment [4] was inactive. In addition, the Potency result in experiment [2] was “inactive”. In addition, the max response in experiment [5] was 5.44%.

On to `NCCc1c[nH]c2ccc(C(N)=O)cc12`, for which the outcome in experiment [1], in experiment [3] and in experiment [4] was inactive. The Potency entry in experiment [2] is “inactive”. Moreover, the max response in experiment [5] was 47.6%.

Regarding `CCCN1CC[C@@H]2c3cc(O)ccc3CC[C@@H]21`, the result in experiment [1], in experiment [3] and in experiment [4] was inactive. Moreover, the Potency result in experiment [2] was “inactive”. In experiment [5], the max response is 20.4%.

Consider `CC(=O)NBr`, for which the call in experiment [1], in experiment [3] and in experiment [4] was inactive. For the same compound, the Potency result in experiment [2] was “inactive”. In experiment [5], the max response was 10.7%.

As to `C=CCN1C[C@@H](C)N([C@H](c2ccc(C(=O)N(CC)CC)cc2)c2cccc(OC)c2)C[C@@H]1C`, the compound was called inactive in experiment [1], in experiment [3] and in experiment [4]. The Potency result in experiment [2] was “inactive”.

For `NC(=O)COc1c(F)cc(SCCNS(=O)(=O)c2ccccc2)cc1F`, the call in experiment [1] and in experiment [3] was inactive. Also, in experiment [2], the Potency entry was “inactive”. The max response in experiment [5] is 9.54%.

With `CCCn1c(=O)c2[nH]c(C3CCCC3)nc2n(CCCOC(=O)c2ccc(S(=O)(=O)F)cc2)c1=O`, the compound was classed as inactive in experiment [1] and in experiment [3]. The Potency entry in experiment [2] is “inactive”. Moreover, the max response in experiment [5] was 11.9%.

Regarding `C=CCN1CC[C@]23c4c5ccc(O)c4O[C@@H]2/C(=N/N=C2\CC[C@@]4(O)C6Cc7ccc(O)c8c7[C@@]4(CCN6CC=C)[C@@H]2O8)CC[C@@]3(O)C1C5`, the call in experiment [1], in experiment [3] and in experiment [4] was inactive. Moreover, the Potency entry in experiment [2] was “inactive”. The Potency in experiment [5] was 1 µM (active).
